CYP2C9 activ: activators of human CYP2C9 | recombinant CYP2C9, luciferin-H conversion, luminescence; active compounds read high; factor 1 = untreated enzyme, 0 = blocked | P11712 | 1.4% of 96,000 active | activation factor at 5 µM;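 active means activation factor of 2 or more for CYP2C9 at a 5 µM dose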
CYP2C9 inhib: human CYP2C9 inhibition. inhibition, % at 5 µM. 20% of 96,000 active. AID 777. CYP2C9 Supersomes, luciferin-H conversion, luminescence. P11712;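 active means blocking of liver enzyme CYP2C9 beyond about 50% at 5 µM, limit read from the data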
PLAP activator: human PLAP activation. P05187. purified PLAP enzyme, luminescent substrate read-out; active compounds read high. activation fold at 20 µM. 1.2% of 96,000 active. AID 696; in the data active means activation fold above about 2
Target sequence (P05187 whole entry, looked up): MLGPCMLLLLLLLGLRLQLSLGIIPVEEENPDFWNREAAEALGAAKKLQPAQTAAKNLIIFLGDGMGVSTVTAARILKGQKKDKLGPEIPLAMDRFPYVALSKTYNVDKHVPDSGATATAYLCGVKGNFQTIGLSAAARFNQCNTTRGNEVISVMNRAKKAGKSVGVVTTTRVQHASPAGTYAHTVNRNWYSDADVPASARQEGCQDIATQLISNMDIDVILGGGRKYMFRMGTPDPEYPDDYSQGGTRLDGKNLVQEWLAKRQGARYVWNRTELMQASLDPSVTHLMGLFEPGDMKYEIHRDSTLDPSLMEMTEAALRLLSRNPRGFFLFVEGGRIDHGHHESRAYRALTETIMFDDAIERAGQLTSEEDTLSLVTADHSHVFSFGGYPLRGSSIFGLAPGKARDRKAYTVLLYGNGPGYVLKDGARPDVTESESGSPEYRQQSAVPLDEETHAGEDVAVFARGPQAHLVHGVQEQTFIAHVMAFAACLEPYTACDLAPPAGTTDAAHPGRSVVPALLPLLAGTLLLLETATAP
CYP2C19 act: cytochrome P450 2C19 (human) activation; P33261; 96,000 tested, under 10 active; recombinant CYP2C19, luciferin-H EGE luminescence; active compounds read high; 0 = fully inhibited enzyme, 1 = untreated enzyme; activation factor at 5 µM; AID 1025;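 active means activation factor of at least 2 at 5 µM in the primary screen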
CYP2C19 inhib: inhibitors of human CYP2C19. P33261. CYP2C19 Supersomes, luciferin-H EGE luminescence, 30 min. inhibition, % at 5 µM. 21% of 96,000 active. AID 778;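 active means CYP2C19 inhibition above a set limit at 5 µM in the primary screen, cut at about 50% in these data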
Hits are given with their value; . = inactive. An excerpt weighted towards active compounds, which were near 31% of everything screened.

SMILES | CYP2C9 activ | CYP2C9 inhib | PLAP activator | CYP2C19 act | CYP2C19 inhib
FC(F)(F)c1cc(-c2ccc(Cl)cc2)nc2ncnn12 | . | . | . | . | .
Cc1nc2sc3c(c2c(=O)[nH]1)CCC3 | . | . | . | . | .
O=S(=O)(c1cccc(C(F)(F)F)c1)N(CCCN1CCOCC1)Cc1cccs1 | . | . | . | . | 64.0
COc1ccc(S(=O)(=O)Nc2ccc(F)cc2)cc1N(C)S(=O)(=O)c1ccc(Cl)cc1 | . | 67 | . | . | 52
C[C@H](N)c1nnc(SCC(=O)c2ccc(Cl)cc2)o1 | . | . | 2.9 | . | .
O=C(Oc1ccc(-c2cnc3ccccc3n2)cc1)c1ccco1 | . | . | . | . | .
CCOC(=O)c1[nH]c(C)c(/C=N/O)c1C | . | . | . | . | .
Cc1nccn1CC(O)COC1CCCCC1 (stereo not given) | . | . | . | . | .
COc1cc2c(cc1OC)CN(S(=O)(=O)c1ccc3c(c1)OCCO3)CC2 | . | . | . | . | 95
COc1cc(-c2nnc3sc(-c4ccco4)nn23)cc(OC)c1OC | . | 65 | . | . | .
N#Cc1ccc(NC(=O)c2sc3cc(C(F)(F)F)cnc3c2-c2cccs2)cc1 | . | 62 | . | . | .
CCN(CC)S(=O)(=O)c1ccc(S(=O)(=O)Nc2ccc(C(=O)N3CCCC3)cc2)cc1 | . | 99.1 | . | . | 51.4
CCOC(=O)CSCC(=O)Nc1ccc(S(=O)(=O)N2CCCCC2)cc1 | . | 88 | . | . | 77
CC(C)COC(=O)C(N)C(C(=O)OCC(C)C)c1ccccc1 (stereo not given) | . | . | . | . | .
CCOC(=O)c1c(C)[nH]c(C(=O)Nc2ccc3c(c2)OCO3)c1C | . | . | . | . | 86.0
CCOC(=O)c1cc(C#N)c(SC)nc1-c1ccccc1 | . | . | . | . | .
Cc1cccc(NS(=O)(=O)c2ccc(Oc3ccccc3)cc2)n1 | . | . | . | . | 83.0
Cc1ccc(OCCn2cc(Br)c(=O)[nH]c2=O)cc1 | . | . | . | . | .
CCOC(=O)N1CCC(Nc2ncnc3c2cnn3-c2ccc(Cl)cc2)CC1 | . | . | . | . | .
Cc1onc(-c2ccccc2Cl)c1C(=O)NCc1ccccc1 | . | 58 | . | . | 88
COc1ccc(-c2nc(SCC(=O)Nc3cc(C)on3)n[nH]2)cc1 | . | 89 | 2.1 | . | .
Cc1cccc(C(=O)OCC(=O)Nc2nccs2)c1 | . | . | . | . | .
CC1CCN(CC(=O)N2CCCc3c2c(=O)oc2ccc(OCc4ccccc4)cc32)CC1 | . | 90 | . | . | 53
COCc1nnc(NS(=O)(=O)c2c(C)cc(C)cc2C)s1 | . | 84 | . | . | .
CCN1CCN(C(=O)c2ccc(Cn3c(=O)[nH]c4cc(OC)c(OC)cc4c3=O)cc2)CC1 | . | . | . | . | .
SMILES | CYP2C9 activ | CYP2C9 inhib | PLAP activator | CYP2C19 act | CYP2C19 inhib
Cn1c(SCC(=O)c2ccccc2)nnc1-c1ccc(O)cc1 | . | . | . | . | 93
COc1ccc(N2CCN(C(=O)CCCSc3nc4ccccc4[nH]3)CC2)cc1 | . | . | . | . | .
O=C(COC(=O)c1ccc2c(c1)OCO2)NC1CCS(=O)(=O)C1 (stereo not given) | . | . | . | . | .
Cc1n[nH]c(C)c1S(=O)(=O)N1CCN(c2ccccn2)CC1 | . | . | . | . | .
COc1cc(/C=N/n2c(SC)nnc(C(C)(C)C)c2=O)ccc1O | . | . | . | . | .
COc1ccccc1NC(=O)Cn1nnc(-c2ccccc2NC(=O)c2cccs2)n1 | . | . | . | . | .
O=C(OCCCN1C(=O)c2ccccc2C1=O)c1ccco1 | . | 61.6 | . | . | 54.4
COC(=O)c1ccc(CSc2nnc(C)s2)cc1 | . | . | . | . | .
CCN(CC)S(=O)(=O)c1ccc(-c2nnc(SC)o2)cc1 | . | . | . | . | .
COc1cccc(CNc2ccc(S(N)(=O)=O)cc2)c1OC | . | . | . | . | .
CCOC(=O)N1CCC2(CC1)C(C#N)=C(N)OC1=C2C(=O)CC(C)C1 (stereo not given) | . | 68.2 | . | . | .
CC(C)=CC1C=C(C)C(C)C2C(=O)NNC(=O)C12 (stereo not given) | . | . | . | . | 51
O=C(CC1(O)C(=O)N(Cc2ccccc2Cl)c2ccccc21)c1ccco1 (stereo not given) | . | . | . | . | .
CCOC(=O)CSc1ncc(-c2ccccc2)nn1 | . | . | . | . | 69.5
CCC(C)(C)n1nnnc1C(c1cc2cc(C)cc(C)c2[nH]c1=O)N1CCN(C(=O)c2ccco2)CC1 (stereo not given) | . | . | . | . | .
Cc1nnc2ccc(Oc3ccc(-c4ccccc4)cc3)nn12 | . | . | . | . | .
CCOC(=O)c1c(-c2ccccc2)csc1NC(=O)c1ccc(N2C(=O)CCC2=O)cc1 | . | 50 | . | . | .
COc1ccc(NC(=O)C23CC4CC(C2)CC(n2cnc(Br)n2)(C4)C3)c(OC)c1 | . | . | . | . | .
CCN(CC)C(=O)Cn1nc(C)c2ccccc2c1=O | . | . | . | . | .
CCOC(=O)Cn1c(=O)oc2cc(S(=O)(=O)Nc3cc(Cl)ccc3OC)ccc21 | . | 60.7 | . | . | .
N#Cc1cc2sc3nc4ccccc4n3c2cc1C#N | . | . | . | . | .
C=CCn1c(Cc2csc(N)n2)nnc1SCc1ccc(C(=O)OC)cc1 | . | 72.9 | . | . | 93.7
Cc1cc(C(=O)OCc2nnc(-c3ccccc3)o2)c(C)n1-c1ccccc1 | . | 64 | . | . | .
CC1CCCN(C(=O)CSc2cnc3ccccc3n2)C1 (stereo not given) | . | . | . | . | 50
COc1ccccc1-n1c(=S)sc2c(=O)n(Cc3ccco3)c(SC)nc21 | . | 76 | . | . | 64
SMILES | CYP2C9 activ | CYP2C9 inhib | PLAP activator | CYP2C19 act | CYP2C19 inhib
CN(/N=C/c1ccncc1)C1=NS(=O)(=O)c2ccccc21 | . | . | . | . | 54.9
COc1cc(C(c2c(C)[nH][nH]c2=O)c2c(C)[nH][nH]c2=O)ccc1OS(=O)(=O)c1ccc(C)cc1 | . | 66 | 2.9 | . | 85
OCCN1CCOCCN(CCO)CCOCC1 | . | . | 2 | . | .
CO/N=C(\C)c1ncc(C(F)(F)F)cc1N1CCOCC1 | . | . | . | . | .
COc1cc2c(cc1NC(=O)c1ccncc1)oc1ccccc12 | . | 91 | . | . | 58
COc1cc(CN(C)CCc2ccccc2)ccc1OCc1ccccc1 | . | . | . | . | .
Cn1c(NCc2ccccc2O)nc2ccccc21 | . | . | . | . | 64
Nc1cc(Cl)c(N)cc1Cl | . | . | . | . | .
